# In all, about 220,000 compounds went through this assay and about 2,400 (1.1%) were called active. About 7% were inconclusive and are not listed. This is one part of a sample in which actives are shown more often than they occur. Unmarked numbers belong to inactive results. The call rests on the fitted dose curve; in most records, active means well fitted inhibition curve with a large enough effect; inconclusive means small, poorly fitted or top-dose-only effect, or effect the other way; inactive means no such curve, though single readings can be large or run the other way.
# Assay: qHTS Multiplex Assay to Identify Dual Action Probes in a Cell Model of Huntington: Aggregate Formation (GFP); further: nearly all actives have a fitted effect of over 60% in size
# Conditions: PC12 HttQ103-GFP aggregates, Acumen cytometry, 40 h; series mostly up to 9.22 µM; activity change, negative = inhibition: at the top concentration
# Source text: NIH Chemical Genomics Center [NCGC]
# NIH Molecular Libraries Probe Production centers Network [MLPCN]
# Assay Submitter (PI): Wei Zheng
# Huntington's disease is a neurodegenerative disorder caused by a trinucleotide repeat expansion in Exon 1 of the Huntingtin gene. The CAG trinucleotide encodes glutamine and polyglutamine expansions cause cell death in selective areas of the brain. Huntington polyglutamine repeats have the tendency to form aggregates which are observable in later stages of the disease. The exact nature of the aggregates, whether toxic, protective, or insignificant, is unclear.
# A stable PC12 cell line containing a gene fusion of Exon 1 of the Huntingtin gene linked to GFP under the control of the inducible ecdysone promoter were used as the cell-based model of Huntington Disease for high throughput screening. Exon 1 of the Huntingtin gene contained an expansion of 103 polyglutamines (Q103) which, when expressed, caused cell death and distinct, bright GFP aggregates. The amount of cell death and the size and intensity of GFP aggregates increased over time and induction level. The cell death were quantified with a measurement of ATP content in the cells. A maximal 40-50% of cell death was observed when the Huntington gene was induced in this cell line.
# We optimized this assay in a homogeneous 1536 well format. A quantitative high throughput screen (qHTS) was conducted on the PC12 cells which were induced to express the toxic fusion construct. Small molecules which reduced aggregate formation were identified bu using a laser scanning cytometer calibrated to detect the aggregates in cell lysates.
# PC12 cells stably containing a construct with an ecdysone inducible promoter expressing GFP fused to the exon 1 of HTTQ103 (Huntington protein which containing a 103 ployglutamine expansion) were used.
# NCGC Assay Protocol Summary:
# Sequence, Parameter, Description
# 1, Reagent, 5 uL 1500 cells/well 1536 TC treated White clear bottom plate
# 2, Compound, 23 nL Tebufenozide inducer (100 nM final) to all columns
# 3, Compound, 23 nL 40 uM to 0.5 nM Libraries
# 5, Reagent, 5 ul ATPLite cell death assay reagent
# 6, Detector, Aggregate quantitation by Acumen Explorer
# Media consisted of phenol red free DMEM + 5% equine serum (Hyclone # SH30072.03 ), 5% supplemented Bovine Calf Serum (Hyclone # SH30074.03 ), 1x pen/strep, no G418
# Acumen Explorer was used to quantitate GFP aggregates using the following criteria: […] laser excitation, 500-530 nm emission, the PMT was set at a voltage of 450 volts, and objects ranging in size of […] in size having a signal of 6 STDEV above background were collected.
# Control columns: 1 = DMSO, 2= 2 uM teb dilns (1:1), 4 = 100 nM Teb inducer. Sample columns received 100 nM Teb.
# On the % scale 0 is the no-effect control and ±100 the full control effect.
SMILES,"activity change, negative = inhibition",Potency
O=C(O)c1ccc(/C=N/Nc2nc(N3CCCCC3)nc(N3CCCCC3)n2)cc1,-22.3%,
CC(C)(C)c1cc(P(=O)(c2ccccc2)c2ccccc2)ccc1O,14.2%,
O=C(Nc1nnc(-c2ccco2)o1)c1ccc(S(=O)(=O)N2CCOCC2)cc1,-4.11% [at 46.1 µM],
O=C(CCCO)N/N=C/c1cc(Br)ccc1O,,7.94 µM (active)
O=c1c([N+](=O)[O-])cccn1Cc1ccc(F)cc1Cl,,10 µM (active)
CCCCC(C(=O)OCC(=O)c1ccc(OC)cc1)N1C(=O)c2ccccc2C1=O (stereo unspecified),-15.5% [at 46.1 µM],
Nc1nnc(SCC(=O)NC2CCCc3ccccc32)s1 (stereo unspecified),-2.41%,
COc1cc(C(F)(F)F)c(C(=O)N(C)c2ccc(Cl)cc2)cn1,-6.9%,
CCC(=O)/C=C1\Sc2ccccc2N1CC,-1.12% [at 46.1 µM],
COc1ccc(C(=O)Nc2ccc(S(=O)(=O)NC(C)C)cc2)cc1,-3.78% [at 46.1 µM],
COC(=O)c1ccc(CN(c2ccccc2OC)S(=O)(=O)c2cccs2)o1,-2.95% [at 46.1 µM],
COC(C(=O)Nc1ccc(C(C)=O)cc1)c1ccccc1 (stereo unspecified),3.95% [at 46.1 µM],
O=[N+]([O-])/C=C1\CCCCCN1,18.3%,
Cc1ccc(S(=O)(=O)NNC(=S)NC(C)(C)C)cc1,-5.96%,
Cn1c(=O)n(C)c(=O)n(CC(=O)N2CCCCC2)c1=O,,3.55 µM (active)
CCNc1nc(Oc2ccc(C(=O)OC)cc2)nc(N2CCOCC2)n1,12.1%,
FC(F)(F)c1cccc(NC(=S)Nc2cccc(Cl)c2)c1,-6.26% [at 46.1 µM],
CCOC(=O)CN(C(=O)COc1nc(-c2ccccc2)cc(C)c1C#N)c1ccc(F)cc1,-11%,
COc1ccc(C(=O)N/N=C(\C)CC(=O)Nc2ccc(Cl)cn2)cc1,5.22%,
Clc1ccc(CSc2nnc3c(n2)[nH]c2ccccc23)cc1,-6.63%,
CC(Oc1ccc2ccccc2c1)C(=O)NNC(=S)NC(=O)c1ccco1 (stereo unspecified),,11.2 µM (active)
Cc1cc2ncn(CCCCOc3ccccc3)c2cc1C,,11.2 µM (active)

SMILES,"activity change, negative = inhibition",Potency
CC(C)/C=N/NC(=O)c1cc(Br)ccc1O,,8.91 µM (active)
CCOC(=O)c1cc2n(c1N)-c1ccccc1C2=O,-8.66% [at 46.1 µM],
CC[n+]1c(C)n(-c2ccccc2)c2ccc(NC(C)=O)cc21,,3.98 µM (active)
Cc1ccc(-c2ncc(Cl)cc2-c2ccc(S(C)(=O)=O)cc2)cn1,1.61% [at 46.1 µM],
Cc1nnc(N/N=C/c2ccccn2)[nH]c1=O,-25.2%,
Fc1ccc2[nH]c3c(N4CCN(Cc5ccc6c(c5)OCO6)CC4)ncnc3c2c1,,3.55 µM (active)
O=C(N/N=C/c1ccccn1)c1cccnc1,-3.79%,
Cc1ncn2cc(-c3ccc(Cl)cc3Cl)[nH]c(=O)c12,-41.8%,
CCn1c(SCc2ccc(C)cc2)nnc1-c1nn(-c2ccccc2)ccc1=O,9.93% [at 46.1 µM],
COc1ccc(N(Cc2ccccc2)S(=O)(=O)c2cccc(C(=O)O)c2)cc1,39.5%,
Cc1ccc(CSc2nnc(-c3cnccn3)n2C)cc1,-6.59%,
O=C(O)CC1(CC(=O)Nc2cccc(C(F)(F)F)c2)CCCC1,35.4%,
O=C(Nc1nc2ccc([N+](=O)[O-])cc2s1)c1ccncc1,16.4%,
COc1ccc(NC(=O)C(Br)C(C)C)cc1 (stereo unspecified),,0.891 µM (active)
CCOC(=O)c1ccc(N=C2SC(C(=O)NC)CC(=O)N2CCc2ccccc2)cc1 (stereo unspecified),-13.4%,
N/C(=N/O)c1cccn1Cc1ccccc1[N+](=O)[O-],1.61% [at 46.1 µM],
O=C(CCl)Nc1ccc(Sc2ccc(NC(=O)CCl)cc2)cc1,21.2%,
Cn1c(=O)c2c(nc(NCc3ccccc3)n2CC(N)=O)n(C)c1=O,-3.14%,
NC(=O)[C@H]1CC2(CC(c3cccc(NC(=O)[C@H]4CCC(=O)N4)c3)=NO2)CN1C(=O)c1ccccc1C(=O)c1ccccc1 (stereo partly specified),-14.4%,
O=C(CCCN1C(=O)/C(=C\c2ccco2)SC1=S)Nc1cccc2ccccc12,24.3%,
O=C(N/N=C/c1ccccc1O)/C(=C/c1ccccc1)CCO,,7.94 µM (active)
Clc1cccc(-c2nc(NCC3CCCO3)c3ccccc3n2)c1 (stereo unspecified),-25.1% [at 46.1 µM],

SMILES,"activity change, negative = inhibition",Potency
COC(c1ccccc1)(c1ccccc1)C(Oc1nc(C)cc(C)n1)C(=O)O (stereo unspecified),12.9% [at 46.1 µM],
O=c1c([N+](=O)[O-])cc(C(F)(F)F)cn1Cc1cccc(Cl)c1,14.6% [at 46.1 µM],
CN(C)N=Nc1ccc2nc[nH]c2c1,9.84%,
Cc1c(Cl)c([N+](=O)[O-])nn1CCCC(=O)Nc1cc(Cl)ccc1Cl,6.08% [at 46.1 µM],
CCCCSc1nc2ccccc2[nH]1,-0.277%,
O=C(Nc1ccc(N2CCOCC2)nc1)c1c(F)cccc1F,10.4%,
N#C/C(=C/c1ccc(-c2ccccc2[N+](=O)[O-])o1)C(=O)NCCN1CCCCC1,-12.2%,
Cc1c(Cl)c([N+](=O)[O-])nn1Cc1ccc(C(=O)N/N=C\c2cc(Cl)ccc2O)o1,,1.58 µM (active)
C/C=C/C=N/NC(=O)c1ccncc1,11.7% [at 46.1 µM],
OCCCNc1nccc(-c2cc(Nc3cccc(Cl)c3)ncn2)n1,,0.794 µM (active)
COc1cc(/C=N/Nc2nc3ccccc3s2)ccc1O,3.68%,
COc1ccc(Cl)cc1CSc1ncn[nH]1,-11.8%,
CCOC(=O)c1c(-c2ccc(C)cc2)csc1/N=C(\C)C1=C(O)c2ccccc2C1=O,0.394%,
Cc1nc2c(-c3ccccc3)c(C)[nH]n2c(=O)c1Cl,,10 µM (active)
Cc1c(CCC(=O)O)c(=O)oc2cc3occ(-c4ccccc4)c3cc12,-3.15%,
Brc1ccc(-c2n(-c3ccccn3)c3ccccc3[n+]2-c2ccccn2)cc1,8.85%,
C/C(=N\NC(=O)CNC(=O)C(c1ccccc1)c1ccccc1)c1ccc(C)cc1,,12.6 µM (active)
O=C(CNC(=O)OCc1ccccc1)Oc1cc2oc(=O)cc(-c3ccccc3)c2cc1Cl,,7.08 µM (active)
CC(NC(=S)Nc1ccccc1)C(c1cccs1)N1CCOCC1 (stereo unspecified),-9.73%,
O=c1c2ccccc2nc2n1C(CSc1ccc(F)cc1)CN2 (stereo unspecified),-9.1% [at 46.1 µM],
C/C(=N\OCC(=O)O)c1ccc(Cl)cc1,1.57%,
CN(c1ccccc1)S(=O)(=O)c1cc(C(=O)Nc2nc3ccccc3[nH]2)ccc1Cl,,11.2 µM (active)

SMILES,"activity change, negative = inhibition",Potency
COC(=O)c1sccc1NC(=O)CC1C(=O)NCCN1C(=O)Nc1ccc(F)cc1F (stereo unspecified),-10.3%,
O=C(Nc1cnn(Cc2ccc(Cl)cc2)c1)C1CCCC1,,0.794 µM (active)
CN1C(=O)c2ccc(NC(=O)C3CCCCC3)cc2C1=O,3.28% [at 46.1 µM],
O=C(O)Cc1csc(NC(=O)CSc2nnnn2-c2ccc(O)cc2)n1,-3.49%,
C=CCN(c1ccccc1C(=O)NCC(=O)OCC)S(=O)(=O)c1ccc(C)cc1,-26.8%,
CC(C)=NN1C(=O)c2ccccc2NC1(C)C,8.6%,
Cc1nnc(C)c2c(C)n(N)c(C)c12,0.29%,
COc1ccc(-c2nnc(SCC(=O)c3cccs3)o2)c(OC)c1,17.5% [at 46.1 µM],
Cc1cccc(Cn2c(SCCO)nc3c2c(=O)n(C)c(=O)n3C)c1,-20.3% [at 46.1 µM],
CCOC(=O)CSc1nc(C)c(Oc2ccc(Cl)cc2Cl)c(=O)[nH]1,-4.52%,
Cc1cc(N2CCN(Cc3ccc4c(c3)OCO4)CC2)n2ncnc2n1,-6.11% [at 46.1 µM],
CCOc1ccc(-n2c(O)c(/C=N/Nc3nnc(C)c(=O)[nH]3)c3ccccc3c2=O)cc1,5.42% [at 46.1 µM],
COc1cc2c(cc1OC)CC(=O)N(CCCN(C)C[C@H]1Cc3cc(OC)c(OC)cc31)CC2,17.7% [at 46.1 µM],
Cc1oc2c(c1C(=O)N1CCOCC1)C(=O)c1ccccc1C2=O,,10 µM (active)
Brc1ccc2c(c1)[C@H]1OCC[C@H]1[C@@H](c1cccs1)N2,-17.7%,
CCNC(=S)N1CCN(CCN=CC2=C(O)CC(C)(C)CC2=O)CC1,-0.873%,
CCN1/C(=C/C(=S)Nc2ccccc2)Sc2ccccc21,4.06%,
CSC1=NC2(C)CCCCC2C12C=CC(=O)C=C2 (stereo unspecified),7.52%,
COc1ccc(SCCN2CCN(CC(C)C)CCC2=O)cc1,-1.2%,
O=P(O)(CN1CCCCCC1)C1Cc2ccccc2C1,-5.67%,
CC(=O)Nc1ccc(C(=O)/C=C/c2ccc[nH]2)cc1,,11.2 µM (active)
CN(NC(=O)c1ccccc1)c1nc2ccccc2nc1C(F)(F)F,-19.7% [at 46.1 µM],

SMILES,"activity change, negative = inhibition",Potency
Cc1cc(-c2ccc(/C=N/n3cnnc3)o2)c([N+](=O)[O-])cc1C,3.65% [at 46.1 µM],
O=C(CSc1nc2ccccc2[nH]1)c1cccs1,9.78% [at 46.1 µM],
Cc1c(NC(=O)C(=O)N/N=C/c2cccs2)c(=O)n(-c2ccccc2)n1C,4.35%,
Cn1nc(C(F)(F)F)c(-c2ccc(F)cc2)c1NC(=O)CSCC(=O)O,-3.17%,
COc1ccc(CC(=O)NCC(=O)N/N=C/c2cc(Br)ccc2OC)cc1,9.05%,
O=P(O)(O)OC[C@H](O)CO,11.5% [at 46.1 µM],
CC(NC(=S)NNS(=O)(=O)c1ccc(C(C)(C)C)cc1)c1ccccc1 (stereo unspecified),-16.9%,
O=C(CCCN1C(=O)/C(=C/c2ccco2)SC1=S)Nc1ccccc1,,25.1 µM (active)
CCOc1ccc(NC(=O)CCC(=O)N/N=C/c2ccc([N+](=O)[O-])s2)cc1,-1.14% [at 46.1 µM],
N#Cc1c(C(F)(F)F)cc(-c2cccs2)nc1N1CCCCC1,-10.4%,
CC1CCCCN1S(=O)(=O)c1ccc(S(=O)(=O)N(CC(=O)Nc2ccccc2)Cc2cccs2)cc1 (stereo unspecified),-1.27% [at 46.1 µM],
COC(=O)c1sc(C(F)(F)F)c(-c2ccccc2)c1S(=O)(=O)N(C)C,7.84%,
Cc1ccc(S(=O)(=O)NCc2csc(C)n2)c(C)c1,14.9% [at 46.1 µM],
NC(=O)Cc1ccc2c(c1)[nH]c1ccccc12,14%,
Cn1c(=O)c2c(nc(OCc3cccnc3)n2Cc2ccccc2)n(C)c1=O,,12.6 µM (active)
CN(c1ccc(OCC(=O)NC2=NCCS2)cc1)S(=O)(=O)c1ccc(F)cc1,-8.7%,
O=C(CSc1nc(-c2ccco2)cc(C(F)(F)F)n1)NCc1cccs1,,15.8 µM (active)
CC(=O)Nc1ccc(NC(=O)c2sc3nc4c(c(-c5ccc(C)cc5)c3c2N)CCC4)cc1,16.4% [at 46.1 µM],

# Reference: PubChem BioAssay AID1688 (National Center for Advancing Translational Sciences (NCATS), 2009)
